{"source": "PubChem BioAssay AID1159577", "about": "(Broad Institute, 2015)", "note": "Hit rate of the full screen: of about 1,300 compounds, about 240 (18%) were called active. Roughly 8% stayed inconclusive and do not appear here. A selection follows. Measured potencies and affinities stand elsewhere. Values without a mark were called inactive. How the calls were made is not given here."}
{"assay": "toxicity to human hepatoma HepG2 cells – cell-based, cherry-picked samples, cytotoxicity control, dose response (AID 1159577);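 further: 0% = neutral control wells and -100% = positive control wells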", "details": "HepG2 cytotoxicity counterscreen, plate reader; series mostly up to 19.5 µM; activity change, negative = cytotoxicity: at the top concentration"}
{"smiles": "COc1ccc(CN2C[C@@H](C)[C@H](OC)CN(C)C(=O)c3cc(NC(=O)c4nc5ccccc5s4)ccc3OC[C@H]2C)cc1", "activity change, negative = cytotoxicity": "-2.5% [at 21 µM]"}
{"smiles": "CCCN(C)C[C@H]1Oc2ncc(C#Cc3ccc(F)cc3)cc2C(=O)N([C@@H](C)CO)C[C@H]1C", "activity change, negative = cytotoxicity": "-9.44%"}
{"smiles": "CCCN(C)C[C@H]1Oc2ncc(C#Cc3ccccc3OC)cc2C(=O)N([C@H](C)CO)C[C@H]1C", "activity change, negative = cytotoxicity": "-14.8%"}
{"smiles": "COc1cccc(NC(=O)N2[C@@H](CO)[C@@H](c3ccccc3)[C@@H]2CNC(C)C)c1", "activity change, negative = cytotoxicity": "0.63%"}
{"smiles": "C[C@@H]1CN([C@@H](C)CO)C(=O)c2cccc(NC(=O)Nc3ccccc3)c2O[C@@H]1CN(C)C(=O)Nc1ccccc1", "activity change, negative = cytotoxicity": "-10.5%"}
{"smiles": "COc1ccc2c3c([nH]c2c1)[C@H](CO)N(C(=O)Nc1ccc(F)cc1)CC31CCN(S(=O)(=O)c2cccc(F)c2)CC1", "activity change, negative = cytotoxicity": "-1.31%"}
{"smiles": "COc1ccc2c3c([nH]c2c1)[C@H](CO)N(C(=O)Nc1ccc(F)cc1)CC31CCN(C(=O)c2ccccn2)CC1", "activity change, negative = cytotoxicity": "16.5%"}
{"smiles": "COc1ccc2c3c([nH]c2c1)[C@@H](CO)N(C(=O)Nc1cccc(F)c1)CC31CN(CC2CCOCC2)C1", "activity change, negative = cytotoxicity": "-16.3%"}
{"smiles": "COc1ccc2c3c([nH]c2c1)[C@H](CO)N(C(=O)Nc1ccc(F)cc1)CC31CCN(Cc2cc(-c3ccccc3)on2)CC1", "activity change, negative = cytotoxicity": "-22.1%"}
{"smiles": "O=C(C1CCCCC1)N1[C@H](CO)[C@@H](c2ccccc2)C12CN(Cc1cccc(Cl)c1)C2", "activity change, negative = cytotoxicity": "-17.7%"}
{"smiles": "CN(C)c1ccc2c(c1)[C@@H]1C[C@@H](CC(=O)NCc3cc(F)ccc3F)O[C@@H](CO)[C@@H]1O2", "activity change, negative = cytotoxicity": "-2.86%"}
{"smiles": "CC(C)(C)[S@](=O)N1Cc2cc(C(=O)N[C@@H]3CCN(Cc4ccccc4)C3)nc(-c3cccc(-c4cccnc4)c3)c2[C@@H]1CCO", "activity change, negative = cytotoxicity": "25% [at 21 µM]"}
{"smiles": "C/C=C/c1ccc2c(c1)[C@@H]1[C@@H](CCN1C(=O)C1CCCC1)[C@H](CO)N2", "activity change, negative = cytotoxicity": "24.7%"}
{"smiles": "O=C(C1CCCC1)N1CC2(C1)[C@@H](c1ccccc1)[C@H](CO)N2Cc1ccc(Cl)cc1", "activity change, negative = cytotoxicity": "5.85% [at 21 µM]"}
{"smiles": "CO[C@@H]1CN(C)C(=O)c2cc(NC(=O)Nc3ccc(C(F)(F)F)cc3)ccc2OC[C@H](C)NC[C@H]1C", "activity change, negative = cytotoxicity": "-34.1%"}
{"smiles": "CO[C@@H]1CN(C)C(=O)c2cc(NC(=O)Nc3cccc(Cl)c3)ccc2OC[C@H](C)NC[C@H]1C", "activity change, negative = cytotoxicity": "-4.09%"}
{"smiles": "CO[C@H]1CN(C)C(=O)c2cc(NC(=O)Nc3ccc(C(F)(F)F)cc3)ccc2OC[C@H](C)NC[C@H]1C", "activity change, negative = cytotoxicity": "5.35%"}
{"smiles": "CO[C@H]1CN(C)C(=O)c2cc(NC(=O)Nc3cccc(Cl)c3)ccc2OC[C@H](C)NC[C@H]1C", "activity change, negative = cytotoxicity": "-15.7%"}
{"smiles": "CO[C@@H]1CN(C)C(=O)c2cc(NC(=O)Nc3ccc(C(F)(F)F)cc3)ccc2OC[C@H](C)NC[C@@H]1C", "activity change, negative = cytotoxicity": "-6.48%"}
{"smiles": "CO[C@@H]1CN(C)C(=O)c2cc(NC(=O)Nc3cccc(Cl)c3)ccc2OC[C@@H](C)NC[C@@H]1C", "activity change, negative = cytotoxicity": "-5.39%"}
{"smiles": "CO[C@@H]1CN(C)C(=O)c2cc(NC(=O)Nc3ccc(C(F)(F)F)cc3)ccc2OC[C@@H](C)NC[C@@H]1C", "activity change, negative = cytotoxicity": "-9.95%"}
{"smiles": "Cc1ccccc1S(=O)(=O)N1[C@H](CO)[C@@H](c2ccc(C#CC3CC3)cc2)[C@@H]1C#N", "activity change, negative = cytotoxicity": "19.9%"}
{"smiles": "CCCNC(=O)N1[C@H](C#N)[C@H](c2ccc(-c3ccccc3F)cc2)[C@@H]1CO", "activity change, negative = cytotoxicity": "-24%"}
{"smiles": "COc1ccc(C#Cc2cnc3c(c2)C(=O)N([C@H](C)CO)C[C@H](C)[C@H](CN(C)S(=O)(=O)c2cccc(F)c2)O3)cc1OC", "activity change, negative = cytotoxicity": "2.52%"}
{"smiles": "COc1ccc(CN2CC3(CCN(C(=O)c4ccccc4)CC3)c3c([nH]c4cc(OC)ccc34)[C@@H]2CO)cc1", "activity change, negative = cytotoxicity": "-8.87%"}
{"smiles": "O=C(c1ccc(F)cc1)N1CC(=O)N2[C@H](CO)[C@H](c3ccc(-c4cccnc4)cc3)[C@H]2C1", "activity change, negative = cytotoxicity": "10.8%"}
{"smiles": "O=C(C1CCOCC1)N1[C@H](CO)[C@@H](c2ccccc2)C12CN(Cc1cccc(Cl)c1)C2", "activity change, negative = cytotoxicity": "15.3%"}
{"smiles": "COc1ccc(-c2ccc([C@@H]3[C@H]4CN(C(=O)NC(C)C)CC(=O)N4[C@H]3CO)cc2)cc1", "activity change, negative = cytotoxicity": "1.65%"}
{"smiles": "COc1ccc2c3c(n(C)c2c1)[C@H](CO)N(C(=O)Nc1ccc(F)cc1)CC31CCN(S(=O)(=O)c2cccc(F)c2)CC1", "activity change, negative = cytotoxicity": "-7.75%"}
{"smiles": "CN1c2ccc(-c3cccc(C#N)c3)cc2[C@H]2[C@H](CCN2S(=O)(=O)c2ccccc2F)[C@H]1CO", "activity change, negative = cytotoxicity": "27.2%"}
{"smiles": "CCCN(C)C[C@@H]1Oc2cc(C#Cc3cccnc3)ccc2S(=O)(=O)N([C@H](C)CO)C[C@@H]1C", "activity change, negative = cytotoxicity": "-7.54%"}
{"smiles": "COc1ccc2c3c([nH]c2c1)[C@H](CO)N(Cc1ccccc1Cl)CC31CN(C(=O)C2CC2)C1", "activity change, negative = cytotoxicity": "5.14%"}
{"smiles": "C[C@@H]1CN([C@@H](C)CO)C(=O)c2cccc(NC(=O)c3ccc(-c4nccs4)cc3)c2O[C@H]1CN(C)Cc1ccc(Cl)c(Cl)c1", "activity change, negative = cytotoxicity": "64.2%"}
{"smiles": "C[C@H](O)C#Cc1cnc2c(c1)C(=O)N([C@@H](C)CO)C[C@@H](C)[C@@H](CN(C)C(=O)Cc1ccncc1)O2", "activity change, negative = cytotoxicity": "20.7%"}
{"smiles": "CO[C@H]1CN(C)C(=O)c2ccc(NC(=O)c3nc4ccccc4s3)cc2OC[C@H](C)N(Cc2ccncc2)C[C@@H]1C", "activity change, negative = cytotoxicity": "9.87%"}
{"smiles": "C[C@@H]1CN([C@@H](C)CO)S(=O)(=O)c2ccc(C#CC3CCCC3)cc2O[C@H]1CN(C)C(=O)Cc1ccncc1", "activity change, negative = cytotoxicity": "2.64%"}
{"smiles": "C[C@@H](O)C#Cc1ccc([C@H]2[C@H]3CN(S(=O)(=O)c4ccccc4)CCCCN3[C@H]2CO)cc1", "activity change, negative = cytotoxicity": "11.4%"}
{"smiles": "CC(C)C#Cc1ccc([C@@H]2[C@H](CO)N3CCCCN(C(=O)c4ccc5c(c4)OCO5)C[C@@H]23)cc1", "activity change, negative = cytotoxicity": "-17.5%"}
{"smiles": "COc1ccc2c3c(n(C)c2c1)[C@H](CO)N(C(=O)Nc1ccc(F)cc1)CC31CCN(C(=O)c2ccc3c(c2)OCO3)CC1", "activity change, negative = cytotoxicity": "24.5%"}
{"smiles": "CC(C)(C)S(=O)N1Cc2cc(C(=O)NCc3ccc4c(c3)OCO4)nc(-c3cccc(-c4cc5ccccc5o4)c3)c2[C@H]1CCO", "note": "(stereo not given in full)", "activity change, negative = cytotoxicity": "19.7%"}
{"smiles": "COc1ccc2c3c(n(C)c2c1)[C@@H](CO)N(C(=O)C1CCCC1)CC31CCN(C(=O)Nc2cccc(F)c2)CC1", "activity change, negative = cytotoxicity": "-1.21%"}
{"smiles": "O=C(Nc1ccccc1F)N1CCCCN2[C@@H](CO)[C@@H](c3ccc(C#Cc4cccnc4)cc3)[C@@H]2C1", "activity change, negative = cytotoxicity": "-1.88%"}
{"smiles": "C[C@H]1CN([C@@H](C)CO)S(=O)(=O)c2ccc(-c3ccc(C#N)cc3)cc2O[C@H]1CN(C)CC1CC1", "activity change, negative = cytotoxicity": "9.95%"}
{"smiles": "CCS(=O)(=O)N1CCC2(CC1)CN(S(=O)(=O)c1ccc(C)cc1)[C@@H](CO)c1[nH]c3cc(OC)ccc3c12", "activity change, negative = cytotoxicity": "6.02%"}
{"smiles": "c1cncc(-c2ccc(C3[C@@H]4CN(Cc5nccs5)C[C@H]3N4)cc2)c1", "note": "(stereo not given in full)", "activity change, negative = cytotoxicity": "-6.36% [at 21 µM]"}
{"smiles": "FC(F)(F)c1cccc(CN2[C@@H]3CNC[C@H]2[C@@H]3c2ccc(-c3cccnc3)cc2)c1", "activity change, negative = cytotoxicity": "4.45%"}
{"smiles": "Cc1cccc(S(=O)(=O)N2C[C@@H]3N[C@H](C2)C3c2ccc(-c3cccnc3)cc2)c1", "note": "(stereo not given in full)", "activity change, negative = cytotoxicity": "16.7%"}
{"smiles": "Fc1cccc(-c2ccc(C3[C@@H]4CN(Cc5cncnc5)C[C@H]3N4)cc2)c1", "note": "(stereo not given in full)", "activity change, negative = cytotoxicity": "-17.6%"}
{"smiles": "O=C(C1CCCC1)N1CC(=O)N2[C@H](CO)[C@H](c3ccc(-c4cccnc4)cc3)[C@H]2C1", "activity change, negative = cytotoxicity": "-3.82% [at 21 µM]"}
{"smiles": "C[C@@H]1CN([C@H](C)CO)S(=O)(=O)c2ccc(C#Cc3ccccc3)cc2O[C@H]1CN(C)S(=O)(=O)c1cn(C)cn1", "activity change, negative = cytotoxicity": "-9.83%"}
{"smiles": "CC(C)C#Cc1ccc([C@@H]2[C@@H](CO)N3C(=O)CN(C(=O)C4CCCCC4)C[C@@H]23)cc1", "activity change, negative = cytotoxicity": "10.8%"}
{"smiles": "CO[C@@H]1CN(C)C(=O)c2ccc(NC(=O)C3CC3)cc2OC[C@@H](C)N(Cc2ccccc2)C[C@H]1C", "activity change, negative = cytotoxicity": "18.3%"}
{"smiles": "CC(=O)N1CC2(C1)[C@@H](c1ccc(-c3cccc(F)c3)cc1)[C@@H](CO)N2CC1CCCC1", "activity change, negative = cytotoxicity": "-0.52% [at 21 µM]"}
{"smiles": "O=C(c1ccccc1F)N1C[C@H]2[C@@H](c3ccccc31)[C@@H](CO)N2C(=O)c1ccc(F)cc1", "activity change, negative = cytotoxicity": "9.79%"}
{"smiles": "CCS(=O)(=O)N1CC2(CN(Cc3ccccc3F)[C@@H](CO)c3[nH]c4cc(OC)ccc4c32)C1", "activity change, negative = cytotoxicity": "10.7%"}
{"smiles": "CCCC(=O)Nc1ccc2c(c1)OC[C@@H](C)N(Cc1ccccc1F)C[C@@H](C)[C@H](OC)CN(C)C2=O", "activity change, negative = cytotoxicity": "8.16%"}
{"smiles": "O=C(c1ccncc1)N1CC(=O)N2[C@H](C1)[C@@H](c1ccc(-c3cccnc3)cc1)[C@@H]2CO", "activity change, negative = cytotoxicity": "14.1%"}
{"smiles": "O=C(C1CCC1)N1CC(=O)N2[C@H](CO)[C@@H](c3ccc(C#CCc4ccccc4)cc3)[C@H]2C1", "activity change, negative = cytotoxicity": "-13.3%"}
{"smiles": "COc1cccc(C#Cc2ccc([C@H]3[C@@H](CO)N4C(=O)CN(C(=O)c5ccccc5)C[C@H]34)cc2)c1", "activity change, negative = cytotoxicity": "-15.4%"}
{"smiles": "O=C(C1CCCC1)N1CC(=O)N2[C@H](CO)[C@@H](c3ccc(C#CCc4ccccc4)cc3)[C@@H]2C1", "activity change, negative = cytotoxicity": "-5.22%"}
{"smiles": "COc1ccc(C#Cc2ccc([C@H]3[C@H]4CN(C(=O)c5ccccc5)CC(=O)N4[C@H]3CO)cc2)cc1", "activity change, negative = cytotoxicity": "6.6%"}
{"smiles": "O=C(Cc1ccccc1)N1CC(=O)N2[C@H](CO)[C@H](c3ccc(C#CCc4ccccc4)cc3)[C@H]2C1", "activity change, negative = cytotoxicity": "-5.15%"}
{"smiles": "O=C(C1CCCCC1)N1CC(=O)N2[C@H](CO)[C@@H](c3ccc(C#CCc4ccccc4)cc3)[C@@H]2C1", "activity change, negative = cytotoxicity": "6.41%"}
{"smiles": "O=C(C1CCC1)N1CC(=O)N2[C@H](CO)[C@@H](c3ccc(C#CCc4ccccc4)cc3)[C@@H]2C1", "activity change, negative = cytotoxicity": "-13.9%"}
{"smiles": "O=C(C1CC1)N1CC(=O)N2[C@H](CO)[C@@H](c3ccc(C#CCc4ccccc4)cc3)[C@@H]2C1", "activity change, negative = cytotoxicity": "17.3%"}
{"smiles": "C[C@H]1CN([C@@H](C)CO)C(=O)c2c(c3ccccc3n2C)-c2ccccc2CO[C@@H]1CN(C)S(=O)(=O)c1ccc(F)cc1", "activity change, negative = cytotoxicity": "12.3% [at 21 µM]"}
{"smiles": "N#C[C@H]1[C@@H](c2ccc(C#Cc3ccccc3F)cc2)[C@@H](CO)N1C(=O)C1CCC1", "activity change, negative = cytotoxicity": "-18%"}
{"smiles": "C[C@H]1CN([C@@H](C)CO)S(=O)(=O)c2ccc(C#Cc3ccccc3)cc2O[C@H]1CN(C)C(=O)C1CC1", "activity change, negative = cytotoxicity": "0.74%"}
{"smiles": "CCCC(=O)Nc1ccc2c(c1)OC[C@@H](C)N(Cc1cc(F)ccc1F)C[C@@H](C)[C@H](OC)CN(C)C2=O", "activity change, negative = cytotoxicity": "14%"}
{"smiles": "COc1ccccc1-c1ccccc1[C@H]1[C@H](C#N)N(C(=O)C2CCC2)[C@H]1CO", "activity change, negative = cytotoxicity": "8.19%"}
